# Laboratory results as given in publication PMC11006913.
# Changes are numbered by the printed parent chain.
# Legend:
# Assay in all cases: PBM; 200 nM protein, PBS
# Conditions in all cases: dsDNA, one strand shown
# ALX4 [1] = biological target: ALX4 (Homo sapiens, UniProt Q9H161 200-286)
# ALX4 [2] = biological target: ALX4 (Homo sapiens, UniProt Q9H161 200-286, Q225E)
# HOXD13 [3] = biological target: HOXD13 (Homo sapiens, UniProt P35453 263-343)
# PROP1 [4] = biological target: PROP1 (Homo sapiens, UniProt O75360 56-141)
# PROP1 [5] = biological target: PROP1 (Homo sapiens, UniProt O75360 56-141, R99H)
# HOXD13 [6] = biological target: HOXD13 (Homo sapiens, UniProt P35453 263-343, T313A)
# PROP1 [7] = biological target: PROP1 (Homo sapiens, UniProt O75360 56-141, F88S)
# PAX4 [8] = biological target: T1, PAX4 (Homo sapiens, UniProt O43316 9-242, R200K)
# T1 sequence: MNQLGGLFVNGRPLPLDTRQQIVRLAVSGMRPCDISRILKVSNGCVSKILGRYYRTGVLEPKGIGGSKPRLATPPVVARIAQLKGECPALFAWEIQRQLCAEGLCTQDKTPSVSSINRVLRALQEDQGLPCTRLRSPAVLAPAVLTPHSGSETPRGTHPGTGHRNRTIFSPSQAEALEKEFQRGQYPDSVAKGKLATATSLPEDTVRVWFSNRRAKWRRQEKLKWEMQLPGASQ
# PRRX1 [9] = biological target: PRRX1 (Homo sapiens, UniProt P54821 80-166, F113S)
# PAX4 [10] = biological target: T2, PAX4 (Homo sapiens, UniProt O43316 9-242)
# T2 sequence: T1 sequence with K192R
# PAX4 [11] = biological target: T3, PAX4 (Homo sapiens, UniProt O43316 9-242, R200Q)
# T3 sequence: T1 sequence with K192Q
# SHOX = SHOX (Homo sapiens, UniProt O15266 103-189, R173C)
# PAX4 [12] = biological target: T4, PAX4 (Homo sapiens, UniProt O43316 9-242, F177V)
# T4 sequence: T1 sequence with F169V, K192R
# PAX4 [13] = biological target: T5, PAX4 (Homo sapiens, UniProt O43316 9-242, F177Y)
# T5 sequence: T1 sequence with F169Y, K192R
# HESX1 [14] = biological target: HESX1 (Homo sapiens, UniProt Q9UBX0 95-180, R109Q)
# ALX3 [15] = biological target: ALX3 (Homo sapiens, UniProt O95076 139-225, L168V)
# HESX1 [16] = biological target: HESX1 (Homo sapiens, UniProt Q9UBX0 95-180, F115L)
# PAX4 [17] = biological target: T6, PAX4 (Homo sapiens, UniProt O43316 9-242, R227W)
# T6 sequence: T1 sequence with K192R, R219W
# HOXA4 = HOXA4 (Homo sapiens, UniProt Q00056 201-287, R217L)
# ALX3 [18] = biological target: ALX3 (Homo sapiens, UniProt O95076 139-225, N203S)
# HOXB6 = HOXB6 (Homo sapiens, UniProt P17509 132-218, K202E)
# ALX3 [19] = biological target: ALX3 (Homo sapiens, UniProt O95076 139-225, N203Q)
# PRRX1 [20] = biological target: PRRX1 (Homo sapiens, UniProt P54821 80-166)
# ALX1 [21] = biological target: ALX1 (Homo sapiens, UniProt Q15699 118-204, L144V)
# ALX1 [22] = biological target: ALX1 (Homo sapiens, UniProt Q15699 118-204, L144R)
# ALX1 [23] = biological target: ALX1 (Homo sapiens, UniProt Q15699 118-204)
# ALX1 (Homo sapiens, UniProt Q15699 118-204), sequence (Q15699 118-204): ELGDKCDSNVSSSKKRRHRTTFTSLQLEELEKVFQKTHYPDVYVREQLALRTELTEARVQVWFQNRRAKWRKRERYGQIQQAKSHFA
# ALX4 (Homo sapiens, UniProt Q9H161 200-286, Q225E), sequence (Q9H161 200-286 Q225E): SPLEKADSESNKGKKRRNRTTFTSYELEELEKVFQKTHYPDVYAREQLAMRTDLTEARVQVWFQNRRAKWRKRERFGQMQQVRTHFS
# ALX4 (Homo sapiens, UniProt Q9H161 200-286), sequence (Q9H161 200-286): as the sequence (Q9H161 200-286 Q225E) above, with E26Q counted along it
# PRRX1 (Homo sapiens, UniProt P54821 80-166, F113S), sequence (P54821 80-166 F113S): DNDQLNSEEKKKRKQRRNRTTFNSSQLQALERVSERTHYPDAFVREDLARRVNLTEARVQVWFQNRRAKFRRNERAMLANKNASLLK
# ALX3 (Homo sapiens, UniProt O95076 139-225, N203S), sequence (O95076 139-225 N203S): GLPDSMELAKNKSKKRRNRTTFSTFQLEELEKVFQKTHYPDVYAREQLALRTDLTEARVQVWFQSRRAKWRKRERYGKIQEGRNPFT
# PROP1 (Homo sapiens, UniProt O75360 56-141, R99H), sequence (O75360 56-141 R99H): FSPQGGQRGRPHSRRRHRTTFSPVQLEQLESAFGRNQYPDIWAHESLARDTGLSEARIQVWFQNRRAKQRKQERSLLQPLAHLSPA
# HOXA4, sequence (Q00056 201-287 R217L): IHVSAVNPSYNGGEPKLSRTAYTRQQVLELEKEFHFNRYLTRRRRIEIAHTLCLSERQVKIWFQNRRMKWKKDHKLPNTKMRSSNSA
# HOXD13 (Homo sapiens, UniProt P35453 263-343), sequence (P35453 263-343): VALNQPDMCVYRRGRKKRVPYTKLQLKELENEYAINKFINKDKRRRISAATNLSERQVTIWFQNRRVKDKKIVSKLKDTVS
# PRRX1 (Homo sapiens, UniProt P54821 80-166), sequence (P54821 80-166): as the sequence (P54821 80-166 F113S) above, with S34F counted along it
# ALX1 (Homo sapiens, UniProt Q15699 118-204, L144R), sequence (Q15699 118-204 L144R): as the sequence (Q15699 118-204) above, with L27R counted along it
# PROP1 (Homo sapiens, UniProt O75360 56-141, F88S), sequence (O75360 56-141 F88S): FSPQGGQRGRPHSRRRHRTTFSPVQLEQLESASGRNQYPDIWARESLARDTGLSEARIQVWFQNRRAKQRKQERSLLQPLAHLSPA
# HESX1 (Homo sapiens, UniProt Q9UBX0 95-180, F115L), sequence (Q9UBX0 95-180 F115L): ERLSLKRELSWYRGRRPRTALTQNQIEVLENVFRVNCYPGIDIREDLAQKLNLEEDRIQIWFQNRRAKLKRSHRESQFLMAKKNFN
# SHOX, sequence (O15266 103-189 R173C): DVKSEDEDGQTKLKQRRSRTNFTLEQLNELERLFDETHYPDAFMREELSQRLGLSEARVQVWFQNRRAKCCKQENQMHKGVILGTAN
# HOXB6, sequence (P17509 132-218 K202E): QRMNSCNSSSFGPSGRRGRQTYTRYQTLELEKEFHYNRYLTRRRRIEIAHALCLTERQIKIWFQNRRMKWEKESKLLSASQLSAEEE
# ALX1 (Homo sapiens, UniProt Q15699 118-204, L144V), sequence (Q15699 118-204 L144V): as the sequence (Q15699 118-204) above, with L27V counted along it
# ALX3 (Homo sapiens, UniProt O95076 139-225, N203Q), sequence (O95076 139-225 N203Q): as the sequence (O95076 139-225 N203S) above, with S65Q counted along it
# PROP1 (Homo sapiens, UniProt O75360 56-141), sequence (O75360 56-141): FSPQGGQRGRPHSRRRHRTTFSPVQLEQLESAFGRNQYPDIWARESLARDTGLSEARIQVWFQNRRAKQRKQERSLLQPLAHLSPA
# HESX1 (Homo sapiens, UniProt Q9UBX0 95-180, R109Q), sequence (Q9UBX0 95-180 R109Q): as the sequence (Q9UBX0 95-180 F115L) above, with R15Q, L21F counted along it
# ALX3 (Homo sapiens, UniProt O95076 139-225, L168V), sequence (O95076 139-225 L168V): as the sequence (O95076 139-225 N203S) above, with L30V, S65N counted along it
# HOXD13 (Homo sapiens, UniProt P35453 263-343, T313A), sequence (P35453 263-343 T313A): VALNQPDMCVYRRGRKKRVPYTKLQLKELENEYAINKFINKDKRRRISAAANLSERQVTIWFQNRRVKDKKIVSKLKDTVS
sequence,measurement,setting,value
AATTTATC,binding signal,ALX4 [1],"12 upbm affinity estimate (log intensity, higher = more binding, comparable within an allelic series)"
same,binding signal,ALX4 [2],"11.1 upbm affinity estimate (log intensity, higher = more binding, comparable within an allelic series)"
same,binding signal,HOXD13 [3],"11 upbm affinity estimate (log intensity, higher = more binding, comparable within an allelic series)"
same,binding signal,PROP1 [4],"9.59 upbm affinity estimate (log intensity, higher = more binding, comparable within an allelic series)"
same,binding signal,PROP1 [5],"9.17 upbm affinity estimate (log intensity, higher = more binding, comparable within an allelic series)"
same,binding signal,HOXD13 [6],"10.9 upbm affinity estimate (log intensity, higher = more binding, comparable within an allelic series)"
same,binding signal,PROP1 [7],"7.6 upbm affinity estimate (log intensity, higher = more binding, comparable within an allelic series)"
AATTAGAA,binding signal,PAX4 [8],"11.6 upbm affinity estimate (log intensity, higher = more binding, comparable within an allelic series)"
same,binding signal,PRRX1 [9],"11.1 upbm affinity estimate (log intensity, higher = more binding, comparable within an allelic series)"
same,binding signal,PAX4 [10],"12.1 upbm affinity estimate (log intensity, higher = more binding, comparable within an allelic series)"
same,binding signal,PAX4 [11],"11.9 upbm affinity estimate (log intensity, higher = more binding, comparable within an allelic series)"
same,binding signal,SHOX,"9.39 upbm affinity estimate (log intensity, higher = more binding, comparable within an allelic series)"
same,binding signal,PAX4 [12],"10.5 upbm affinity estimate (log intensity, higher = more binding, comparable within an allelic series)"
same,binding signal,PAX4 [13],"10.9 upbm affinity estimate (log intensity, higher = more binding, comparable within an allelic series)"
same,binding signal,HESX1 [14],"8.83 upbm affinity estimate (log intensity, higher = more binding, comparable within an allelic series)"
same,binding signal,ALX3 [15],"9.7 upbm affinity estimate (log intensity, higher = more binding, comparable within an allelic series)"
same,binding signal,HESX1 [16],"7.75 upbm affinity estimate (log intensity, higher = more binding, comparable within an allelic series)"
same,binding signal,PAX4 [17],"10.9 upbm affinity estimate (log intensity, higher = more binding, comparable within an allelic series)"
CTCCGGCC,binding signal,ALX4 [1],"8.03 upbm affinity estimate (log intensity, higher = more binding, comparable within an allelic series)"
same,binding signal,ALX4 [2],"8.06 upbm affinity estimate (log intensity, higher = more binding, comparable within an allelic series)"
ATAACCAA,binding signal,ALX4 [1],"10.1 upbm affinity estimate (log intensity, higher = more binding, comparable within an allelic series)"
same,binding signal,ALX4 [2],"9.6 upbm affinity estimate (log intensity, higher = more binding, comparable within an allelic series)"
AAGTAATT,binding signal,ALX4 [1],"13 upbm affinity estimate (log intensity, higher = more binding, comparable within an allelic series)"
same,binding signal,ALX4 [2],"12 upbm affinity estimate (log intensity, higher = more binding, comparable within an allelic series)"
same,binding signal,HOXA4,"12 upbm affinity estimate (log intensity, higher = more binding, comparable within an allelic series)"
same,binding signal,ALX3 [18],"8.65 upbm affinity estimate (log intensity, higher = more binding, comparable within an allelic series)"
CATATTAA,binding signal,PAX4 [8],"11.8 upbm affinity estimate (log intensity, higher = more binding, comparable within an allelic series)"
same,binding signal,PAX4 [10],"12.1 upbm affinity estimate (log intensity, higher = more binding, comparable within an allelic series)"
same,binding signal,HOXB6,"10 upbm affinity estimate (log intensity, higher = more binding, comparable within an allelic series)"
same,binding signal,ALX3 [19],"8.63 upbm affinity estimate (log intensity, higher = more binding, comparable within an allelic series)"
same,binding signal,PAX4 [11],"11.8 upbm affinity estimate (log intensity, higher = more binding, comparable within an allelic series)"
same,binding signal,PAX4 [12],"10.8 upbm affinity estimate (log intensity, higher = more binding, comparable within an allelic series)"
same,binding signal,PAX4 [13],"11 upbm affinity estimate (log intensity, higher = more binding, comparable within an allelic series)"
same,binding signal,PAX4 [17],"11 upbm affinity estimate (log intensity, higher = more binding, comparable within an allelic series)"
same,binding signal,ALX3 [18],"8.71 upbm affinity estimate (log intensity, higher = more binding, comparable within an allelic series)"
ATAGAGAT,binding signal,PAX4 [8],"10.5 upbm affinity estimate (log intensity, higher = more binding, comparable within an allelic series)"
same,binding signal,PAX4 [10],"10.6 upbm affinity estimate (log intensity, higher = more binding, comparable within an allelic series)"
ATAATTTG,binding signal,PAX4 [8],"11.6 upbm affinity estimate (log intensity, higher = more binding, comparable within an allelic series)"
same,binding signal,PRRX1 [9],"10.9 upbm affinity estimate (log intensity, higher = more binding, comparable within an allelic series)"
same,binding signal,PAX4 [10],"12.1 upbm affinity estimate (log intensity, higher = more binding, comparable within an allelic series)"
same,binding signal,PAX4 [11],"12 upbm affinity estimate (log intensity, higher = more binding, comparable within an allelic series)"
same,binding signal,PAX4 [12],"10.5 upbm affinity estimate (log intensity, higher = more binding, comparable within an allelic series)"
same,binding signal,PAX4 [13],"10.9 upbm affinity estimate (log intensity, higher = more binding, comparable within an allelic series)"
same,binding signal,PAX4 [17],"11 upbm affinity estimate (log intensity, higher = more binding, comparable within an allelic series)"
same,binding signal,PRRX1 [20],"13.2 upbm affinity estimate (log intensity, higher = more binding, comparable within an allelic series)"
GACTGGAC,binding signal,ALX4 [1],"7.98 upbm affinity estimate (log intensity, higher = more binding, comparable within an allelic series)"
same,binding signal,ALX4 [2],"8.14 upbm affinity estimate (log intensity, higher = more binding, comparable within an allelic series)"
same,binding signal,ALX1 [21],"6.55 upbm affinity estimate (log intensity, higher = more binding, comparable within an allelic series)"
same,binding signal,ALX1 [22],"6.42 upbm affinity estimate (log intensity, higher = more binding, comparable within an allelic series)"
same,binding signal,ALX1 [23],"6.44 upbm affinity estimate (log intensity, higher = more binding, comparable within an allelic series)"
